Bioassay records: PubChem BioAssay, University of Kansas High Throughput Screening Laboratory
The sample as a whole holds a higher share of hits than the screen did.
Pf apPOL inh: Pf-apPOL inhibitors, biochemical, fluorescence | Recombinant Pf-apPOL, molecular beacon fluorescence, 1.5 h | inhibition, % at 10 µM | AID 1794808, 2022 | hit rate 0.25% among 210,000 | Plasmodium falciparum apicoplast DNA polymerase (apPOL)
mHTT-CaM PPI inh: mutant huntingtin-calmodulin interaction inhibitors – biochemical, AlphaScreen, primary screen; inhibition, % at 15 µM; AlphaScreen His-mHTT/GST-CaM binding, luminescence; hit rate 3.6% among 190,000; P42858; AID 1671202, 2021;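 note: 0% = both proteins with DMSO and 100% = one protein alone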
Target sequence (P42858 whole entry, looked up, stated change not applied): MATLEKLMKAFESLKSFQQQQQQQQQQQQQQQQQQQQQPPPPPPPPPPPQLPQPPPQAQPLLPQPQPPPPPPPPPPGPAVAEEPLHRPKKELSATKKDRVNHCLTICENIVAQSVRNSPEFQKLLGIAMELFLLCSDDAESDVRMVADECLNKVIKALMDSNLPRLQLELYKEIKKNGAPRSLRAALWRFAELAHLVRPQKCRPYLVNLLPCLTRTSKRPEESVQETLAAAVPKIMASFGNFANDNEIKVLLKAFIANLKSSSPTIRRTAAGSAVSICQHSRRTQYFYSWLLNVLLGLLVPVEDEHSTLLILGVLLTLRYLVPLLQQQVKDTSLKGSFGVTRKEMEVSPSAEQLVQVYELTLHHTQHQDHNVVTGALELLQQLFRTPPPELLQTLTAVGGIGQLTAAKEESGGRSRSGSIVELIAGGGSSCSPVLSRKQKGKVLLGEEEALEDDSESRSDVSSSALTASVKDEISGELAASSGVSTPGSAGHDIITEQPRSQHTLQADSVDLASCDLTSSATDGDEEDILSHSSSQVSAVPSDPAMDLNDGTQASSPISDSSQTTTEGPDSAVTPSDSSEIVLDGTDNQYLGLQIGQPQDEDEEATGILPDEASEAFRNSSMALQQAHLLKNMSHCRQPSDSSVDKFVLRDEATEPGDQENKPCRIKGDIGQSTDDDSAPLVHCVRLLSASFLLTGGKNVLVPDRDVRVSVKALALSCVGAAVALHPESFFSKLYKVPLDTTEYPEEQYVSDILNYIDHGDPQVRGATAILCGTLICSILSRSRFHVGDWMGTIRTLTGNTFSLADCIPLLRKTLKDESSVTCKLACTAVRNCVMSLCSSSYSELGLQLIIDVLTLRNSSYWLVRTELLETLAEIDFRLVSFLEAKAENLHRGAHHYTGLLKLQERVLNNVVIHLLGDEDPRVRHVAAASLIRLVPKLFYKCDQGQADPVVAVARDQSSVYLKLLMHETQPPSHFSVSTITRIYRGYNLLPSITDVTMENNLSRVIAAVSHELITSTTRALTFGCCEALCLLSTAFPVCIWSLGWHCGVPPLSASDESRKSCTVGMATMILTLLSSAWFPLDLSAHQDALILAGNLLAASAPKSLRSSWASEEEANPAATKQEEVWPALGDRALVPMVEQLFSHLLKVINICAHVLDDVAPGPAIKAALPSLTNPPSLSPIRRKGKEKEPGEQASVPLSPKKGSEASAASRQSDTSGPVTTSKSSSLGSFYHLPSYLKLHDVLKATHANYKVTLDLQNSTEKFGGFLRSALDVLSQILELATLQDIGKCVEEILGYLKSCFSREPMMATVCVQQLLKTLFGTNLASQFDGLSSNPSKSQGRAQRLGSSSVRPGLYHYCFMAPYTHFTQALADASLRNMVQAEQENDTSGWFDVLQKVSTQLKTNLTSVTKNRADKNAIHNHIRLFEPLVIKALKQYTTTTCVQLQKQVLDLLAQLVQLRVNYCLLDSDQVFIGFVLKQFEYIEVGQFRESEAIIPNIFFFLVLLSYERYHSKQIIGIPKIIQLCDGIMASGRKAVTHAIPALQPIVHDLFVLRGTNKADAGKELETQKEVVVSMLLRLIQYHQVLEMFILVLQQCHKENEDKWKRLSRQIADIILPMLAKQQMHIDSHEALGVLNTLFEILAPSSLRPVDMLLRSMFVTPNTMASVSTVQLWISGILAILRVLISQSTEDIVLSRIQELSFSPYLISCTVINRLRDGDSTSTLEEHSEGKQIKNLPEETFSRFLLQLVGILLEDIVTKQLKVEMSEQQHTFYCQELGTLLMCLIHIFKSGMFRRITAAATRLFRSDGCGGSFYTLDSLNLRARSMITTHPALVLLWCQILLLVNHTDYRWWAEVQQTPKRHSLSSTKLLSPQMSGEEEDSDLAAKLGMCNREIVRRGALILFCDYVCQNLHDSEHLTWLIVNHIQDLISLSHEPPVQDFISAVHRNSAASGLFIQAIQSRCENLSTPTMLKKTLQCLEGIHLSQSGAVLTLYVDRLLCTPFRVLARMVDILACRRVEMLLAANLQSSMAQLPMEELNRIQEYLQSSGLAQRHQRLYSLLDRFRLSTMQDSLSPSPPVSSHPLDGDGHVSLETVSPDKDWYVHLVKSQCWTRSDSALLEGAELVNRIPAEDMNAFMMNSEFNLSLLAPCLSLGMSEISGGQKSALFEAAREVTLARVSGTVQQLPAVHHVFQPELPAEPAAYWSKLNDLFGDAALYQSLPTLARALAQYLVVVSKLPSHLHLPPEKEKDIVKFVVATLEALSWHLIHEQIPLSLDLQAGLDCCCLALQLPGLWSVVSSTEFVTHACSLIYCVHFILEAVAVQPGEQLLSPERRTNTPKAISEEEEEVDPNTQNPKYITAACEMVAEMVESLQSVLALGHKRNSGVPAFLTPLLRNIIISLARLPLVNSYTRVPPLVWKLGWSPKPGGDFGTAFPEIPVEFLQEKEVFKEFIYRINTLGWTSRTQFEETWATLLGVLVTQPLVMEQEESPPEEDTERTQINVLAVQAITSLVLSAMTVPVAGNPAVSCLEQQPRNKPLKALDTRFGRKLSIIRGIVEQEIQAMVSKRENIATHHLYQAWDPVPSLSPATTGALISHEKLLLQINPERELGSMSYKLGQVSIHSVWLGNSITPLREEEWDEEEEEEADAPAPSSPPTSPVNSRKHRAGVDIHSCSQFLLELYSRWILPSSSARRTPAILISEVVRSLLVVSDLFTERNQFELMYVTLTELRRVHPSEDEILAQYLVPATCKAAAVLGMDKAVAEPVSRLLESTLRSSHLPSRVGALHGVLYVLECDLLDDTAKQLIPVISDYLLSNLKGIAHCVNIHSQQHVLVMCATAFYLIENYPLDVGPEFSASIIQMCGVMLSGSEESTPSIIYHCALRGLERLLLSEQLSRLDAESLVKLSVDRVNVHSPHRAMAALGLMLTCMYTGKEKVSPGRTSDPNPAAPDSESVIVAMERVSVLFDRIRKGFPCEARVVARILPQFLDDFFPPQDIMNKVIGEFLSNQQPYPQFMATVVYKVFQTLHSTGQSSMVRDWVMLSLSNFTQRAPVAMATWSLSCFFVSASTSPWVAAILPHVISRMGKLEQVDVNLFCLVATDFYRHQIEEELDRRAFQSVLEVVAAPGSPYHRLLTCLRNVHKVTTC
The depositor's hits bear a star; · = not tested or not shown. Cut-off read from the data, not from the text of the source: active = inhibition above about 50%; inactive = the rest.

SMILES	Pf apPOL inh	mHTT-CaM PPI inh
CC(C)(C)c1csc(NC(=O)c2ccc(N3CCOCC3)c([N+](=O)[O-])c2)n1	2	55*
Cc1ccc2nc(C(=O)NCCN(C)C)cn2c1	-11	-2
O=C(NC1CCCCC1)C1CC(=O)N(CCc2c[nH]c3ccc(Cl)cc23)C1 (stereo not drawn)	1	8
O=C1CSC2(C(=O)Nc3ccc(Br)cc32)N1c1cccc([N+](=O)[O-])c1 (stereo not drawn)	-12	17
Cc1cc(OCCNCCO)cc(C)c1Cl	-2	4
COc1cccc(/C=C2/SC(N3CCOCC3)=NC2=O)c1OC	-10	-2
CCC(=O)N1c2ccccc2-c2nnc(SC)nc2OC1c1c(OC)cc(OC)cc1OC (stereo not drawn)	-2	1
COc1cccc(CC(=O)Nc2cc(F)c3nc(N4CCOCC4)ccc3c2)c1	-1	-1
S=C(NN=CC=Cc1ccccc1)NC1CC2CC1C1C=CCC21 (stereo not drawn)	-3	·
O=C(Nc1ccc(Cl)cc1)c1ccc(N2C(=O)CCC2=O)cc1	-1	0
Cc1cc(C)cc(S(=O)(=O)N2CCN(Cc3noc4ccccc34)CC2)c1	-2	-10
COc1ccc(C2CC(=O)Oc3cc(OC)c(OC)c(OC)c32)cc1 (stereo not drawn)	-1	2
Oc1ccccc1-c1cc(-c2ccccc2F)[nH]n1	6	·
Cc1ccc(C(NC(=O)C(C)C)c2ccc3cccnc3c2O)cc1 (stereo not drawn)	2	100*
CCC(=O)NC(c1ccccc1)c1ccc2cccnc2c1O (stereo not drawn)	0	100*
COc1cc(C=C2SC(=S)N(CCCCC(C(=O)O)N3C(=O)C(=Cc4ccc(O)c(OC)c4)SC3=S)C2=O)ccc1O (stereo not drawn)	62*	49
CCc1ccc(C2(O)CC(C(F)(F)F)=NN2C(=O)c2cccc(Br)c2)cc1 (stereo not drawn)	-5	4
Cc1ccc(O)c(C2NC(=O)c3c(sc4c3CCC(C(C)(C)C)C4)N2)c1 (stereo not drawn)	-5	7
CC(C)(C)n1nc2c(c1NC(=O)COc1ccc(Cl)cc1)CSC2	6	57*
COc1ccc(OCC(=O)N2CCCC2C(=O)NCCc2csc(C)n2)cc1 (stereo not drawn)	-4	0
O=C(NC1CC2CC1N(C(=O)Cc1cccnc1)C2)c1cccs1 (stereo not drawn)	0	-5
COc1ccc(-c2nc3ccccn3c2NC(=O)C2CCCCC2)cc1OC	-5	59*
Cc1cc(C)n(-c2ccc(Nc3ccc(NC(=O)c4ccco4)cc3)nn2)n1	-8	67*
Nc1ccc2oc(-c3ccccc3Cl)cc(=O)c2c1O	-2	15
CCOC(=O)C(=O)NCC(c1ccc2c(c1)OCO2)N1CCOCC1 (stereo not drawn)	-6	-14
SMILES	Pf apPOL inh	mHTT-CaM PPI inh
O=C(c1ccncc1)N1CCCC2(C1)Nc1ccccc1NC2=NCc1ccccc1 (stereo not drawn)	0	24
Cc1ccc(-c2nc3ncccc3o2)cc1NC(=O)COc1ccc(Cl)cc1	91*	1
CCNC(=O)c1cc(N2CCCC2)nc2c(C)cccc12	22	11
Cc1ccnc(NC(c2cccc(C)n2)c2ccc3cccnc3c2O)c1 (stereo not drawn)	3	87*
COc1ccc(C2=NN3C(C2)c2cc(Cl)ccc2OC3(C)C)cc1 (stereo not drawn)	-16	38
O=c1cc(CO)oc(C(Nc2ccccn2)c2cccc([N+](=O)[O-])c2)c1O (stereo not drawn)	10	14
COc1cc(OC)cc(C2=NC3(CCCC3)N(C(=O)c3ccc(OC)c(OC)c3)C2=S)c1	-4	85*
Cc1ccc(C(O)C#CC(O)(c2ccccc2)c2ccccc2)o1 (stereo not drawn)	-9	58*
CCCc1[nH]n(-c2ccc(F)cc2)c(=O)c1C=NCCc1ccccc1	-7	2
CC(=O)Nc1cc(C(=O)NC(C)C)c2ccc(C)nc2c1	32	-6
CC1c2cccn2CCN1C(=O)Nc1ccc(F)c(Cl)c1 (stereo not drawn)	-2	5
COc1ccc2c(c1)C1(NC(=O)c3ccccc3N1)C(=O)N2 (stereo not drawn)	-7	15
Cc1ccc(C(O)=C2C(=O)C(=O)N(C)C2c2ccccc2F)cc1 (stereo not drawn)	-2	2
C=C1CCN([C@@H](CC(C)C)C(=O)Nc2ccc(OC)cc2)S(=O)(=O)c2ccccc21	-4	1
CCSc1nnc2c(n1)OC(c1ccccn1)Nc1ccc(Br)cc1-2 (stereo not drawn)	0	10
Cc1ccc(OCCC#N)cc1	2	·
CCCCN1CCc2nc(Nc3ccc(OC)cc3)ncc2C1	-4	52*
O=C(C(Cl)Cl)N1CCN(c2nccc(-c3cccs3)n2)CC1	-5	-13
CC1(C)C(C=C(Cl)Cl)C1C(=O)Nc1ccc(S(N)(=O)=O)cc1 (stereo not drawn)	-3	2
Cc1ccc(NC(=O)Cn2nnc(-c3ccccc3Cl)n2)cc1C	-1	0
CCOc1cccc2nnc(NC(=O)c3ccc(C)cc3)n12	31	51*
N#Cc1c(SCC(=O)Nc2nncs2)sc2c(O)cc(=O)[nH]c12	·	54*
Oc1cccc2ccc(/C=C/c3ccc4c(c3)OCO4)nc12	-1	37
Cc1ccc(-c2nccn3cc(C(=O)N4CCCCCC4)nc23)cc1	4	1
